Test results: PMC7862700, “An all-to-all approach to the identification of sequence-specific readers for epigenetic DNA modifications on cytosine”

How the values were obtained:
Test in all cases: DAPPL (digital affinity profiling via proximity ligation, sequencing); 10 mM Tris-HCl pH 7.5, 50 mM NaCl, 1 mM DTT, 4% glycerol, room temperature, 30 min; GST-TFs on glutathione beads, 16-mer random dsDNA library, 0.1% formaldehyde crosslink after washing; high values mean tight binding
Settings in all cases: protein: recombinant; tags: N-terminal GST; dsDNA, one strand shown
FLI1 = biological target: T1, FLI1 (Homo sapiens, UniProt Q01543 1-452)
T1 sequence: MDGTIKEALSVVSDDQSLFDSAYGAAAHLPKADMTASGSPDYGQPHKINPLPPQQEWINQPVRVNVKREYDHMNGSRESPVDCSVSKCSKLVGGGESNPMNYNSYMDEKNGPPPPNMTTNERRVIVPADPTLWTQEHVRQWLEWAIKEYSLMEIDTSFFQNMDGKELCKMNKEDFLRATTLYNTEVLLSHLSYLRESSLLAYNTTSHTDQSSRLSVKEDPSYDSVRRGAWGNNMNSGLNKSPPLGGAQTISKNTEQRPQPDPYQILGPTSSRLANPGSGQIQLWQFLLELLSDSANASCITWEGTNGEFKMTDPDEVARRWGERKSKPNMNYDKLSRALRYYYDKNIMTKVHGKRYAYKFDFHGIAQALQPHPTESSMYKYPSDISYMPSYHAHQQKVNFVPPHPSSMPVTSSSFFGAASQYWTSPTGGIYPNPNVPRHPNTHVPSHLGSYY
In short: (§1)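 Human transcription factors fused to GST were expressed in yeast, captured on glutathione beads, given DNA barcodes and pooled with a GST-only negative control. Pools were incubated with 200 nmole of a 16-mer random double-stranded DNA library in Tris/NaCl/DTT/glycerol buffer at room temperature for 30 min. They were then washed, crosslinked with 0.1% formaldehyde, proximity-ligated (BsaI/T4 ligase, 1 h, 37 °C), PCR-amplified and sequenced on an Illumina NextSeq500. Binding signal is each 6-mer's read frequency for a factor divided by its frequency for the GST control.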

ELK1 = biological target: T2, ELK1 (Homo sapiens, UniProt P19419 1-428)
T2 sequence: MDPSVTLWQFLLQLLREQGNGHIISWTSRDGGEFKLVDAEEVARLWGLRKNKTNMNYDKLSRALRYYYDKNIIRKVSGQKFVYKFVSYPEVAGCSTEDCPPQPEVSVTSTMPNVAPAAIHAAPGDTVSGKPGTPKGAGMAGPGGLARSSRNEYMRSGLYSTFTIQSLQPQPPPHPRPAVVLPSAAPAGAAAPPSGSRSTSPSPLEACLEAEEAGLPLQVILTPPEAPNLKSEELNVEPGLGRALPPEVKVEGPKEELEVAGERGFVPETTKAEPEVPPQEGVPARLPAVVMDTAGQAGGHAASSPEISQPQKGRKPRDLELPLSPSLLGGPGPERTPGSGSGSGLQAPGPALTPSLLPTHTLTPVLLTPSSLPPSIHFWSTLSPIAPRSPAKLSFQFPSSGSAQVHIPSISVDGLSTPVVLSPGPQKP
In short: as §1

ERG = biological target: T3, ERG (Homo sapiens, UniProt P11308 1-479)
T3 sequence: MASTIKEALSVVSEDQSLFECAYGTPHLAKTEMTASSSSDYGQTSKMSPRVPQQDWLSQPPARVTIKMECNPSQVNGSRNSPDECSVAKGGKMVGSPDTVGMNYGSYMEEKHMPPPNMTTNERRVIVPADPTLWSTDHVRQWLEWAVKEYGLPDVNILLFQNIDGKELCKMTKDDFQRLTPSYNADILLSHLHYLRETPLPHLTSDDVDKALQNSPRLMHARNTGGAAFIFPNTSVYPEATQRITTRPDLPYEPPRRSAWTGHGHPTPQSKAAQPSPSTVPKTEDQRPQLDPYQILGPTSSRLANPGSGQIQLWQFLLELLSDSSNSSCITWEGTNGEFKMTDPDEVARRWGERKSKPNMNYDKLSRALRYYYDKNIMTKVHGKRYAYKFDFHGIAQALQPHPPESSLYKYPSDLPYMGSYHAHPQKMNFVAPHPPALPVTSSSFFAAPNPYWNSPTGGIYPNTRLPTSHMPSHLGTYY
In short: as §1

EHF = biological target: T4, EHF (Homo sapiens, UniProt Q9NZC4 1-300)
T4 sequence: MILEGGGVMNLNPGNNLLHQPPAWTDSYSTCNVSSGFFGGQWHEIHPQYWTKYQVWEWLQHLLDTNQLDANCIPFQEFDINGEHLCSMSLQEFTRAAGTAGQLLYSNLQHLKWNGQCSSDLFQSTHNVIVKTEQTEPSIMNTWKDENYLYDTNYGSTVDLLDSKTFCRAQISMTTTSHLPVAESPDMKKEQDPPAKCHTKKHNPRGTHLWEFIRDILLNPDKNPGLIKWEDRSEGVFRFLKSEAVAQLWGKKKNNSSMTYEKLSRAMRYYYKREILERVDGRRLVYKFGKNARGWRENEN
In short: as §1

SPIC = biological target: T5, SPIC (Homo sapiens, UniProt Q8N5J4 1-248)
T5 sequence: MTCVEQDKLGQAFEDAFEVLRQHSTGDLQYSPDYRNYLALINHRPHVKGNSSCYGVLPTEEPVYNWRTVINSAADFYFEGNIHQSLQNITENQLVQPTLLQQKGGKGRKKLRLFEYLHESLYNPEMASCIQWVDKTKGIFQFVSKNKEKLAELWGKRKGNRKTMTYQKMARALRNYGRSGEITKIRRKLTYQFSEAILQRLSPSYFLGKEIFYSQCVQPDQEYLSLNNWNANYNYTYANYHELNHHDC
In short: as §1

ELF4 = ELF4 (Homo sapiens, UniProt Q99607 1-663)
In short: as §1

ELK4 = biological target: T6, ELK4 (Homo sapiens, UniProt P28324-2 1-405)
T6 sequence: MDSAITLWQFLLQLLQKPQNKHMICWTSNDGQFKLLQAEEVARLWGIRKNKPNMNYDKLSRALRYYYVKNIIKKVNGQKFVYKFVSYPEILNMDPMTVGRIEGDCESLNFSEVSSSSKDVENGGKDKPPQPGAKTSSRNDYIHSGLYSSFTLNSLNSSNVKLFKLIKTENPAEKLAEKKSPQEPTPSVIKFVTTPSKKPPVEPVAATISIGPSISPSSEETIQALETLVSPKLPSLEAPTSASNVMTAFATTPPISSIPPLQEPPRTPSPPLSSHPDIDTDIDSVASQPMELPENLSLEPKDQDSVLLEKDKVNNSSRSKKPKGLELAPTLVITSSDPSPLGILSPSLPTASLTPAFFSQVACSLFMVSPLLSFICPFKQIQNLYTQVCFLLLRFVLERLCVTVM
In short: as §1

ETV2 = biological target: T7, ETV2 (Homo sapiens, UniProt O00321 1-342)
T7 sequence: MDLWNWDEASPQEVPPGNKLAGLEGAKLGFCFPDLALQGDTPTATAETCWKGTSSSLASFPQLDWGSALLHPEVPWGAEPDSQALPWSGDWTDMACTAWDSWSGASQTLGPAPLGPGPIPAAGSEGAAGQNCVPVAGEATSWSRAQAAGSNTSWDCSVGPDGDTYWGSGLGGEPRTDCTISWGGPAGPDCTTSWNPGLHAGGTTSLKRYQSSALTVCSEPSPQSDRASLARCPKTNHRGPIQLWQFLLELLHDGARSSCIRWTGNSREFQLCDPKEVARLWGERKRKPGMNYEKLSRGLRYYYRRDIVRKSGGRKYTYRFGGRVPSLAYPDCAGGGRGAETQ
In short: as §1

ETV1 = ETV1 (Homo sapiens, UniProt P50549 1-477)
In short: as §1

ETS2 = biological target: T8, ETS2 (Homo sapiens, UniProt P15036 1-469)
T8 sequence: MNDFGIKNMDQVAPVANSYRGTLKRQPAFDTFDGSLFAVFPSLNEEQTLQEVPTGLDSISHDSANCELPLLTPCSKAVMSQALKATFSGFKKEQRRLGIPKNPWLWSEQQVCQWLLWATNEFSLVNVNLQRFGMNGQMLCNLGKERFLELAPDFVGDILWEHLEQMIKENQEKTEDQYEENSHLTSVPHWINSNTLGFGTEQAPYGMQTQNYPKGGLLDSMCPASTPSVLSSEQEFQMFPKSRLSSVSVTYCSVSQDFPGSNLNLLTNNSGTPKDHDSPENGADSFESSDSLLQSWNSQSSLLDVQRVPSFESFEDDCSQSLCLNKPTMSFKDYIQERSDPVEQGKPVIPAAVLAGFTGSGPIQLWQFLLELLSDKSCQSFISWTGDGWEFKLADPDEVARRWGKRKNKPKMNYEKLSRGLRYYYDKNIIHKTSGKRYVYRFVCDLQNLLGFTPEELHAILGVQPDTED
In short: as §1

ETV3 = biological target: T9, ETV3 (Homo sapiens, UniProt P41162-2 1-143)
T9 sequence: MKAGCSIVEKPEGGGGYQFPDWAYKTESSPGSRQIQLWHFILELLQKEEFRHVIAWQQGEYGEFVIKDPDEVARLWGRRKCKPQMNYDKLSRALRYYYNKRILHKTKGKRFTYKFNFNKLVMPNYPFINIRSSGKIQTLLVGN
In short: as §1

GABPA = biological target: T10, GABPA (Homo sapiens, UniProt Q06546 1-454)
T10 sequence: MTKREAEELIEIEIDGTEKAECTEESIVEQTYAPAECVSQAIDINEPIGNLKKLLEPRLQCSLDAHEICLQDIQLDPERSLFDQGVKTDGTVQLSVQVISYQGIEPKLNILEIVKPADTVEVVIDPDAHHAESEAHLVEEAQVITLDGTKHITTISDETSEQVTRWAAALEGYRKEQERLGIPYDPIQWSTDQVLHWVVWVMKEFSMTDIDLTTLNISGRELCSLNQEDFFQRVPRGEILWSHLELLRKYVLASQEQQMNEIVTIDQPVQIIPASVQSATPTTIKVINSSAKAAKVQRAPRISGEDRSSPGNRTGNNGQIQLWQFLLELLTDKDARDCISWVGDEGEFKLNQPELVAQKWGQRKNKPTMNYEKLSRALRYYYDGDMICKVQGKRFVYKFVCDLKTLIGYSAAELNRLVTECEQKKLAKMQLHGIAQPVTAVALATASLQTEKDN
In short: as §1

ELF1 = ELF1 (Homo sapiens, UniProt P32519 1-619)
In short: as §1

SPIB = SPIB (Homo sapiens, UniProt Q01892 1-262)
In short: as §1

ETV6 = ETV6 (Homo sapiens, UniProt P41212 1-452)
In short: as §1

Chain of ETV1 (P50549 whole entry): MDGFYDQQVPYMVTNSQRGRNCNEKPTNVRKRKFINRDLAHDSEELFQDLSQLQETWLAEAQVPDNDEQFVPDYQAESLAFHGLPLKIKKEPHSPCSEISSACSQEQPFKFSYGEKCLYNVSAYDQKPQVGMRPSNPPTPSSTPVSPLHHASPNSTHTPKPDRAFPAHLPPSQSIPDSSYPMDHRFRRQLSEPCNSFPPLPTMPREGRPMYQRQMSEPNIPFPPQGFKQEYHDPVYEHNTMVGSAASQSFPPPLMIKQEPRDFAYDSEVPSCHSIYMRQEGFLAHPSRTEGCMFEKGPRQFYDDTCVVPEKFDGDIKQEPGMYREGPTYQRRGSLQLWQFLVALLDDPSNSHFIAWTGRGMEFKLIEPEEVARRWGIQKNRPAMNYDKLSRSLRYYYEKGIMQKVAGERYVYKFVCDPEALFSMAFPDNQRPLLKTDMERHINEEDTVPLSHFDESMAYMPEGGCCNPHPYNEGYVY
Chain of ELF4 (Q99607 whole entry): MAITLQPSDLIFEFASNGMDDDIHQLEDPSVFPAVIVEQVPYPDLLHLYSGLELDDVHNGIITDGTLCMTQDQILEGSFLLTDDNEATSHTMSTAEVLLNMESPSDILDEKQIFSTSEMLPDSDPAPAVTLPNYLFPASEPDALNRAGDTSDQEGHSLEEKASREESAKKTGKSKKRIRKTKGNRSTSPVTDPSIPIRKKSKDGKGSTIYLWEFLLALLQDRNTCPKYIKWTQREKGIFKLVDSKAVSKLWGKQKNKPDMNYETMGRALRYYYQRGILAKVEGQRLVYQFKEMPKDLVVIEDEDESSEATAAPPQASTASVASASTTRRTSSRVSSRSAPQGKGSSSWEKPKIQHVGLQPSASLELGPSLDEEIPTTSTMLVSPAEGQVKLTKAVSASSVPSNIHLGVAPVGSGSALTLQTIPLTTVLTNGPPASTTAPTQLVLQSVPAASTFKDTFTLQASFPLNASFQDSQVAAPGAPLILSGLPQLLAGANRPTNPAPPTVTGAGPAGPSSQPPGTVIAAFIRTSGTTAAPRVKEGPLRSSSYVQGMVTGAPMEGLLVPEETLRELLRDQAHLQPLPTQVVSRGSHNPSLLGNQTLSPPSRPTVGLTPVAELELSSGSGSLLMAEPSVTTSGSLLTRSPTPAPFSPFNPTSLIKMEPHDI
Chain of ELF1 (P32519 whole entry): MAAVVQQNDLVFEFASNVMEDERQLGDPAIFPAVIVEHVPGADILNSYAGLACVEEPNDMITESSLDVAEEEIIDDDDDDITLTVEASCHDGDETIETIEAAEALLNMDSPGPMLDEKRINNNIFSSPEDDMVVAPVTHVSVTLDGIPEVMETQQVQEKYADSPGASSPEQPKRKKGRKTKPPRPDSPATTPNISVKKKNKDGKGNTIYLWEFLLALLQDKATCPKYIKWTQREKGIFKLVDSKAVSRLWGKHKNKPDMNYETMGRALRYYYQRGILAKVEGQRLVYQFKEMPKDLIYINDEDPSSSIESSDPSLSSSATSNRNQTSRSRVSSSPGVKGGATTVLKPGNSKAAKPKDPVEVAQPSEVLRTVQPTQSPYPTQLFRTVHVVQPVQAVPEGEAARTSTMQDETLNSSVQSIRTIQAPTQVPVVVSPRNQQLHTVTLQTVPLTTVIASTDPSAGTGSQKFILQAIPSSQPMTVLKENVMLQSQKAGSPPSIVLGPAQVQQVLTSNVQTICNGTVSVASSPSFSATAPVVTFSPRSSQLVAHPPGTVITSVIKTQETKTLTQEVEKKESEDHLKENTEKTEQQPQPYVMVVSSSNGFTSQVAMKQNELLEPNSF
Chain of ETV6 (P41212 whole entry): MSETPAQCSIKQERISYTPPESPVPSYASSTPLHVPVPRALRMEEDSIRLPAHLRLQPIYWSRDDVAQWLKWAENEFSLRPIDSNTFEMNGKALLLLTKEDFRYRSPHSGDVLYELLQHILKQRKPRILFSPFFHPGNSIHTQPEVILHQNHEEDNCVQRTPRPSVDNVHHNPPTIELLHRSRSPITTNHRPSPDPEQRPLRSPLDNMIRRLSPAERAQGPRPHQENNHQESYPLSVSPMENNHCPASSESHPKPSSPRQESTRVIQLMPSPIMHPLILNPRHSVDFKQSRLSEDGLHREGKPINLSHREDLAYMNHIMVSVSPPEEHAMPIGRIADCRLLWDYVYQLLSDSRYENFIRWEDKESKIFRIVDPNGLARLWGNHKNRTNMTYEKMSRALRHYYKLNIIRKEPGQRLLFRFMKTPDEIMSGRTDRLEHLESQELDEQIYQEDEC
Chain of SPIB (Q01892 whole entry): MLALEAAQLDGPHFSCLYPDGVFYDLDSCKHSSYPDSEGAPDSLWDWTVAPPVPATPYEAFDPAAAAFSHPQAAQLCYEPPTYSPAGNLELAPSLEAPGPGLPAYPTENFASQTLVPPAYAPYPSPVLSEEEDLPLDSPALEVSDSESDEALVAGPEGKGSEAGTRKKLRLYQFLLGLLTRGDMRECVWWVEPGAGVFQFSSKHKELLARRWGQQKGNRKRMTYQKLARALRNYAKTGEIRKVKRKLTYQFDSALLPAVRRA

Row | Sequence | binding signal (FLI1) | binding signal (ELK1) | binding signal (ERG) | binding signal (EHF) | binding signal (SPIC) | binding signal (ELF4) | binding signal (ELK4) | binding signal (ETV2) | binding signal (ETV1) | binding signal (ETS2) | binding signal (ETV3) | binding signal (GABPA) | binding signal (ELF1) | binding signal (SPIB) | binding signal (ETV6)
1 | GCTAAG | 1.13 fold enrichment (6-mer frequency, TF over GST control) | 1.08 fold enrichment (6-mer frequency, TF over GST control) | 1.01 fold enrichment (6-mer frequency, TF over GST control) | 1.05 fold enrichment (6-mer frequency, TF over GST control) | 1.08 fold enrichment (6-mer frequency, TF over GST control) | 1.06 fold enrichment (6-mer frequency, TF over GST control) | 1.18 fold enrichment (6-mer frequency, TF over GST control) | 1.07 fold enrichment (6-mer frequency, TF over GST control) | 1 fold enrichment (6-mer frequency, TF over GST control) | 1.04 fold enrichment (6-mer frequency, TF over GST control) | 1.04 fold enrichment (6-mer frequency, TF over GST control) |  |  |  | 
2 | TGAATC | 1.03 fold enrichment (6-mer frequency, TF over GST control) | 1.01 fold enrichment (6-mer frequency, TF over GST control) |  | 1.04 fold enrichment (6-mer frequency, TF over GST control) | 1.01 fold enrichment (6-mer frequency, TF over GST control) |  | 1.03 fold enrichment (6-mer frequency, TF over GST control) |  | 1.01 fold enrichment (6-mer frequency, TF over GST control) |  | 1.01 fold enrichment (6-mer frequency, TF over GST control) | 1.05 fold enrichment (6-mer frequency, TF over GST control) | 1 fold enrichment (6-mer frequency, TF over GST control) | 1.04 fold enrichment (6-mer frequency, TF over GST control) | 1.01 fold enrichment (6-mer frequency, TF over GST control)
